Changes are numbered by the printed parent chain.

Holding throughout (assay): PBM; 200 nM protein, PBS
Holding throughout (details): dsDNA, one strand shown

The target in assay [1] is T1, SIX6 (Homo sapiens, UniProt O95475 114-200, L167I).
T1 sequence: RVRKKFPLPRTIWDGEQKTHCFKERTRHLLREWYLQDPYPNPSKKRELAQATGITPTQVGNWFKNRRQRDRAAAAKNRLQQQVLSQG

Assay [2] deals with T2, SIX6 (Homo sapiens, UniProt O95475 114-200, L143V).
T2 sequence: T1 sequence with L30V, I54L

Assay [3] addresses T3, SIX6 (Homo sapiens, UniProt O95475 114-200, H141N).
T3 sequence: T1 sequence with H28N, I54L

Assay [4] has as its target T4, SIX6 (Homo sapiens, UniProt O95475 114-200, T165P).
T4 sequence: T1 sequence with T52P, I54L

Assay [5] concerns the target T5, SIX6 (Homo sapiens, UniProt O95475 114-200, L167M).
T5 sequence: T1 sequence with I54M

Assay [6] has as its target T6, SIX6 (Homo sapiens, UniProt O95475 114-200, L143M).
T6 sequence: T1 sequence with L30M, I54L

Assay [7] has as its target T7, SIX6 (Homo sapiens, UniProt O95475 114-200, L143I).
T7 sequence: T1 sequence with L30I, I54L

The target of assay [8] is T8, SIX6 (Homo sapiens, UniProt O95475 114-200, T165G).
T8 sequence: T1 sequence with T52G, I54L

The target in assay [9] is T9, SIX6 (Homo sapiens, UniProt O95475 114-200, T139Q).
T9 sequence: T1 sequence with T26Q, I54L

Assay [10] addresses T10, SIX6 (Homo sapiens, UniProt O95475 114-200, T165A).
T10 sequence: T1 sequence with T52A, I54L

The target of assay [11] is T11, SIX6 (Homo sapiens, UniProt O95475 114-200, L167V).
T11 sequence: T1 sequence with I54V

In assay [12] the target is T12, SIX6 (Homo sapiens, UniProt O95475 114-200).
T12 sequence: T1 sequence with I54L

The target in assay [13] is T13, SIX6 (Homo sapiens, UniProt O95475 114-200, T165I).
T13 sequence: T1 sequence with T52I, I54L

In the case of GTGTATCA, the binding signal in the assay with SIX6 [1] was 11.5 upbm affinity estimate (log intensity, higher = more binding, comparable within an allelic series); in the assay with SIX6 [2], 10.5 upbm affinity estimate (log intensity, higher = more binding, comparable within an allelic series); with SIX6 [3], 11.4 upbm affinity estimate (log intensity, higher = more binding, comparable within an allelic series); with SIX6 [4] it was 9.86 upbm affinity estimate (log intensity, higher = more binding, comparable within an allelic series); in the assay with SIX6 [5], 10.9 upbm affinity estimate (log intensity, higher = more binding, comparable within an allelic series); with SIX6 [6], 11.2 upbm affinity estimate (log intensity, higher = more binding, comparable within an allelic series). In addition, the binding signal in the assay with SIX6 [7] is 10.5 upbm affinity estimate (log intensity, higher = more binding, comparable within an allelic series); in the assay with SIX6 [8], 11.5 upbm affinity estimate (log intensity, higher = more binding, comparable within an allelic series); in the assay with SIX6 [9] it was 11.4 upbm affinity estimate (log intensity, higher = more binding, comparable within an allelic series); with SIX6 [10], 11.4 upbm affinity estimate (log intensity, higher = more binding, comparable within an allelic series); with SIX6 [11], 11.2 upbm affinity estimate (log intensity, higher = more binding, comparable within an allelic series); with SIX6 [12], 11.3 upbm affinity estimate (log intensity, higher = more binding, comparable within an allelic series). Also, the binding signal with SIX6 [13] is 11.2 upbm affinity estimate (log intensity, higher = more binding, comparable within an allelic series).
Turning to GATACATA, the binding signal in the assay with SIX6 [1] is 11.1 upbm affinity estimate (log intensity, higher = more binding, comparable within an allelic series); with SIX6 [2], 10.4 upbm affinity estimate (log intensity, higher = more binding, comparable within an allelic series); in the assay with SIX6 [3], 11 upbm affinity estimate (log intensity, higher = more binding, comparable within an allelic series); in the assay with SIX6 [4] it was 10 upbm affinity estimate (log intensity, higher = more binding, comparable within an allelic series); with SIX6 [5], 10.7 upbm affinity estimate (log intensity, higher = more binding, comparable within an allelic series); with SIX6 [6] it was 10.9 upbm affinity estimate (log intensity, higher = more binding, comparable within an allelic series). Moreover, the binding signal was 10.4 upbm affinity estimate (log intensity, higher = more binding, comparable within an allelic series) in the assay with SIX6 [7]; 11 upbm affinity estimate (log intensity, higher = more binding, comparable within an allelic series) with SIX6 [8]; 11.1 upbm affinity estimate (log intensity, higher = more binding, comparable within an allelic series) with SIX6 [9]; 11 upbm affinity estimate (log intensity, higher = more binding, comparable within an allelic series) in the assay with SIX6 [10]; 10.8 upbm affinity estimate (log intensity, higher = more binding, comparable within an allelic series) in the assay with SIX6 [11]; 10.9 upbm affinity estimate (log intensity, higher = more binding, comparable within an allelic series) in the assay with SIX6 [12]. In the assay with SIX6 [13], the binding signal is 10.8 upbm affinity estimate (log intensity, higher = more binding, comparable within an allelic series).
As for AGCGGCGC, the binding signal was 8.85 upbm affinity estimate (log intensity, higher = more binding, comparable within an allelic series) with SIX6 [1]; 8.89 upbm affinity estimate (log intensity, higher = more binding, comparable within an allelic series) with SIX6 [2]; 8.85 upbm affinity estimate (log intensity, higher = more binding, comparable within an allelic series) in the assay with SIX6 [3]; 8.89 upbm affinity estimate (log intensity, higher = more binding, comparable within an allelic series) with SIX6 [4]; 8.88 upbm affinity estimate (log intensity, higher = more binding, comparable within an allelic series) with SIX6 [5]; 8.98 upbm affinity estimate (log intensity, higher = more binding, comparable within an allelic series) with SIX6 [6]. Besides, the binding signal was 8.84 upbm affinity estimate (log intensity, higher = more binding, comparable within an allelic series) in the assay with SIX6 [7]; 8.81 upbm affinity estimate (log intensity, higher = more binding, comparable within an allelic series) with SIX6 [8]; 8.91 upbm affinity estimate (log intensity, higher = more binding, comparable within an allelic series) in the assay with SIX6 [9]; 8.86 upbm affinity estimate (log intensity, higher = more binding, comparable within an allelic series) with SIX6 [10]; 8.82 upbm affinity estimate (log intensity, higher = more binding, comparable within an allelic series) in the assay with SIX6 [11]; 8.72 upbm affinity estimate (log intensity, higher = more binding, comparable within an allelic series) with SIX6 [12]. In addition, in the assay with SIX6 [13], the binding signal was 8.83 upbm affinity estimate (log intensity, higher = more binding, comparable within an allelic series).
GGTATCAA: the binding signal with SIX6 [1] was 11.6 upbm affinity estimate (log intensity, higher = more binding, comparable within an allelic series); with SIX6 [2], 10.6 upbm affinity estimate (log intensity, higher = more binding, comparable within an allelic series); with SIX6 [3], 11.7 upbm affinity estimate (log intensity, higher = more binding, comparable within an allelic series); with SIX6 [4], 9.74 upbm affinity estimate (log intensity, higher = more binding, comparable within an allelic series); with SIX6 [5] it was 11 upbm affinity estimate (log intensity, higher = more binding, comparable within an allelic series); with SIX6 [6], 11.4 upbm affinity estimate (log intensity, higher = more binding, comparable within an allelic series). For the same sequence, the binding signal with SIX6 [7] was 10.6 upbm affinity estimate (log intensity, higher = more binding, comparable within an allelic series); in the assay with SIX6 [8] it was 11.6 upbm affinity estimate (log intensity, higher = more binding, comparable within an allelic series); with SIX6 [9] it was 11.5 upbm affinity estimate (log intensity, higher = more binding, comparable within an allelic series); in the assay with SIX6 [10] it was 11.6 upbm affinity estimate (log intensity, higher = more binding, comparable within an allelic series); in the assay with SIX6 [11], 11.4 upbm affinity estimate (log intensity, higher = more binding, comparable within an allelic series); in the assay with SIX6 [12], 11.4 upbm affinity estimate (log intensity, higher = more binding, comparable within an allelic series). Besides, the binding signal with SIX6 [13] was 11.4 upbm affinity estimate (log intensity, higher = more binding, comparable within an allelic series).
On to CTGTATCA, for which the binding signal is 11.2 upbm affinity estimate (log intensity, higher = more binding, comparable within an allelic series) with SIX6 [1]; 10.3 upbm affinity estimate (log intensity, higher = more binding, comparable within an allelic series) in the assay with SIX6 [2]; 11.2 upbm affinity estimate (log intensity, higher = more binding, comparable within an allelic series) with SIX6 [3]; 9.69 upbm affinity estimate (log intensity, higher = more binding, comparable within an allelic series) in the assay with SIX6 [4]; 10.6 upbm affinity estimate (log intensity, higher = more binding, comparable within an allelic series) with SIX6 [5]; 10.9 upbm affinity estimate (log intensity, higher = more binding, comparable within an allelic series) with SIX6 [6]. Besides, the binding signal in the assay with SIX6 [7] was 10.3 upbm affinity estimate (log intensity, higher = more binding, comparable within an allelic series); with SIX6 [8], 11.1 upbm affinity estimate (log intensity, higher = more binding, comparable within an allelic series); with SIX6 [9] it was 11.1 upbm affinity estimate (log intensity, higher = more binding, comparable within an allelic series); with SIX6 [10], 11.1 upbm affinity estimate (log intensity, higher = more binding, comparable within an allelic series); in the assay with SIX6 [11] it was 10.9 upbm affinity estimate (log intensity, higher = more binding, comparable within an allelic series); in the assay with SIX6 [12] it was 10.9 upbm affinity estimate (log intensity, higher = more binding, comparable within an allelic series). The binding signal in the assay with SIX6 [13] is 10.9 upbm affinity estimate (log intensity, higher = more binding, comparable within an allelic series).
